What was measured:
[1] = biological target: T1, Ephrin type-B receptor 1 (Homo sapiens) (UniProt P54762); conditions: at 10 µM
T1 sequence (whole entry): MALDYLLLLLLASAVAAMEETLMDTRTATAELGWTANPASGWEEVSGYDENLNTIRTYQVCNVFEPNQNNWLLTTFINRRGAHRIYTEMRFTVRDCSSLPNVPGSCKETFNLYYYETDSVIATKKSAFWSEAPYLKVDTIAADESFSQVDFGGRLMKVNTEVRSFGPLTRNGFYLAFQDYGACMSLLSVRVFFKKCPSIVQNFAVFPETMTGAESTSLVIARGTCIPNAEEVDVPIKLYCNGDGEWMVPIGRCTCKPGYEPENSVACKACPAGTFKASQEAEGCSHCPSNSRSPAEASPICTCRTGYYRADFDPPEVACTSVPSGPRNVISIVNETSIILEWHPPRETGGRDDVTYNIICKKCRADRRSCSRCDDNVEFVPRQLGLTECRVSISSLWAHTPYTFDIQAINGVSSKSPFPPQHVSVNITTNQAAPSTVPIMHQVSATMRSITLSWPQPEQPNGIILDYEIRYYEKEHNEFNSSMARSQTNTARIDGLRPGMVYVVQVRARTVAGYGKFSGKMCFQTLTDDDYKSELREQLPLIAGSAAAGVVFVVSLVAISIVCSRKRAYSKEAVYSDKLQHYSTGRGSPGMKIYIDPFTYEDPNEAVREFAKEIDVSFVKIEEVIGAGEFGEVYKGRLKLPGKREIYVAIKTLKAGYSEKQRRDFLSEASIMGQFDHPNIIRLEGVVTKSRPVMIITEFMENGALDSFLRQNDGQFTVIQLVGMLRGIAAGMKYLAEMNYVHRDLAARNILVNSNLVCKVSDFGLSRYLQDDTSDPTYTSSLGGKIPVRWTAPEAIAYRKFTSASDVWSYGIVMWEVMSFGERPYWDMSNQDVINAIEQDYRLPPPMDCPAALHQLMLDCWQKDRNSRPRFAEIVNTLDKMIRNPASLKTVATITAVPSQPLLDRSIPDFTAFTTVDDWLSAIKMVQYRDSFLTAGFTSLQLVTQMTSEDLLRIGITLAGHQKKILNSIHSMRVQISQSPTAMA

[2] = biological target: T2, Ephrin type-B receptor 2 (Homo sapiens) (UniProt P29323); conditions: at 1 µM
T2 sequence (whole entry): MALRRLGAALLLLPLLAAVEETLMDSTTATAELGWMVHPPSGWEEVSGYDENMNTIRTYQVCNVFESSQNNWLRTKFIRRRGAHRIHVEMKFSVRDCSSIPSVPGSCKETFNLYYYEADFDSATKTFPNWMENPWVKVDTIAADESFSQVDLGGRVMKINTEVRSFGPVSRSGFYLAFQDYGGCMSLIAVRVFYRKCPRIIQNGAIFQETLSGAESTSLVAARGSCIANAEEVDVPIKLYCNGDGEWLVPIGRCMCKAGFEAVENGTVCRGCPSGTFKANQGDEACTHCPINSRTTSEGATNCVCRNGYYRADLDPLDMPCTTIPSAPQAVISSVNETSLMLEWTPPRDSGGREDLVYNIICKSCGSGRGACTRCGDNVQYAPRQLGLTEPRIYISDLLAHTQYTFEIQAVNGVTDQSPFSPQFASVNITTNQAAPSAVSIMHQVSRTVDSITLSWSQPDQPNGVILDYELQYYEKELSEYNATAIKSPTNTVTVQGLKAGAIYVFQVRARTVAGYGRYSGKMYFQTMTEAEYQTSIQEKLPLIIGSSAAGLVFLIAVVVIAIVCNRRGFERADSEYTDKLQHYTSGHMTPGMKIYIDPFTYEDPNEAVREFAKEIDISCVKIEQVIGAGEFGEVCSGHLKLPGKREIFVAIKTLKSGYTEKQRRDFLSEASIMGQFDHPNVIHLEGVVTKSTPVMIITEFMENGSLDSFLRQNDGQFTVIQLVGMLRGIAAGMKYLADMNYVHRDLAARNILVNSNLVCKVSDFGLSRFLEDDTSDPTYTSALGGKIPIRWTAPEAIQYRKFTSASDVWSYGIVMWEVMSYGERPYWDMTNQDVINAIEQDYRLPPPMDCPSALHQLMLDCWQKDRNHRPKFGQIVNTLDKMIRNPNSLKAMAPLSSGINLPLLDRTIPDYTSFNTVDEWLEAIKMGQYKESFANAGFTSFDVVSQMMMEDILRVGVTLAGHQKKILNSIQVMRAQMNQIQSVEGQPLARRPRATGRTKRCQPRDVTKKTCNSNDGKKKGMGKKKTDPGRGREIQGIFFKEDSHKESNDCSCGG

[3] = biological target: T2, Ephrin type-B receptor 2 (Homo sapiens); conditions: at 10 µM
[4] = biological target: T3, Ephrin type-B receptor 3 (Homo sapiens) (UniProt P54753); conditions: at 1 µM
T3 sequence (whole entry): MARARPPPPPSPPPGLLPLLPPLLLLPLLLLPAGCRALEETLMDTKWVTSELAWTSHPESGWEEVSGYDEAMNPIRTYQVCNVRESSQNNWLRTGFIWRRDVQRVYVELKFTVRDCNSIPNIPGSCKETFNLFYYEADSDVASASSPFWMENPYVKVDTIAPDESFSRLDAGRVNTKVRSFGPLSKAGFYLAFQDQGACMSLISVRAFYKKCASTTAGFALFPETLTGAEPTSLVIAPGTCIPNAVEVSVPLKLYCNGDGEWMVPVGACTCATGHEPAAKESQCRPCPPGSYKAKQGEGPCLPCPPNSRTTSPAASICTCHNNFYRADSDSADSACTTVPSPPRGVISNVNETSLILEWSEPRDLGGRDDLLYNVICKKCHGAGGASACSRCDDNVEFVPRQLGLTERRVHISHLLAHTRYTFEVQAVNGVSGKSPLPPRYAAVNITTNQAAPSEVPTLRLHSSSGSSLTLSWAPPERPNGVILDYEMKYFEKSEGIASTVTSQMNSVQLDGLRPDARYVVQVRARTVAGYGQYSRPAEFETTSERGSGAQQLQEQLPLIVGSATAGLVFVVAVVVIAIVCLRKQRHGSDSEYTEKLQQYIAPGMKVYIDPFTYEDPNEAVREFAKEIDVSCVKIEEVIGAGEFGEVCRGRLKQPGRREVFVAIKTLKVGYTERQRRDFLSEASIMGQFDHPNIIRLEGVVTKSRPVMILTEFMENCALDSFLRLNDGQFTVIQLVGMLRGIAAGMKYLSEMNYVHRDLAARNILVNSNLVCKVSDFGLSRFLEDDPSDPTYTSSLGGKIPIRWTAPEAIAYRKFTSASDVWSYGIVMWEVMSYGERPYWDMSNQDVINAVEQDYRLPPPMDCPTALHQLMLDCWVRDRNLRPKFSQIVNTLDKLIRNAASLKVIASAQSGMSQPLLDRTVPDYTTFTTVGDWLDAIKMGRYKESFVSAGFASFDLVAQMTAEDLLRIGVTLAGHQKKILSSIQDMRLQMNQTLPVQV

[5] = biological target: T3, Ephrin type-B receptor 3 (Homo sapiens); conditions: at 10 µM
[6] = biological target: T4, Ephrin type-B receptor 4 (Homo sapiens) (UniProt P54760); conditions: at 1 µM
T4 sequence (whole entry): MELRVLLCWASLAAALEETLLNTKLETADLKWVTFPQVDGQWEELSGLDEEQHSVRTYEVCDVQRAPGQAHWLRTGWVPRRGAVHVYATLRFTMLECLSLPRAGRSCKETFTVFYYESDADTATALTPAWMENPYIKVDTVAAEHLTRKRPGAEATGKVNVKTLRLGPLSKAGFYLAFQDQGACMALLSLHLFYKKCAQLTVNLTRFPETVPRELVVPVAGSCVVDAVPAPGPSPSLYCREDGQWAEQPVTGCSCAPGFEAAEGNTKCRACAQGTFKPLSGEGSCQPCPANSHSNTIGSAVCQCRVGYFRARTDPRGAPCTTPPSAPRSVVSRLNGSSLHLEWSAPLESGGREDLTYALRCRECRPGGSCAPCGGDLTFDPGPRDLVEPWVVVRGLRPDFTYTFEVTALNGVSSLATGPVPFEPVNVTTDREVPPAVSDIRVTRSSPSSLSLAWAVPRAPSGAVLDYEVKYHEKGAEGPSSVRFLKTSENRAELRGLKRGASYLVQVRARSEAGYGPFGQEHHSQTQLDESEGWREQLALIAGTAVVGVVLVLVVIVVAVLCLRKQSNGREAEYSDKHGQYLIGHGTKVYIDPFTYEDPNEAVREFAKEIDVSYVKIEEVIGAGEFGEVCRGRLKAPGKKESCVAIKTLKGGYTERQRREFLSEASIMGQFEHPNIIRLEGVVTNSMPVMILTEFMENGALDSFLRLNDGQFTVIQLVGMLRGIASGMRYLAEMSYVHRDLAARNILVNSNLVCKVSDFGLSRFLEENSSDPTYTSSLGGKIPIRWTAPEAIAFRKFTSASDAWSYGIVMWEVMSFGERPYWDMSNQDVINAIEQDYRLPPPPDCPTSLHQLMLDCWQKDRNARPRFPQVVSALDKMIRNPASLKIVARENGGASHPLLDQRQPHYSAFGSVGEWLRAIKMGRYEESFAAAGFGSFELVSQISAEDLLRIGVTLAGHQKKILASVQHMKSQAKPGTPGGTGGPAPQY

[7] = biological target: T4, Ephrin type-B receptor 4 (Homo sapiens); conditions: at 10 µM
[8] = biological target: Receptor tyrosine-protein kinase erbB-4 (Homo sapiens) (UniProt Q15303); conditions: at 1 µM
Chain of Receptor tyrosine-protein kinase erbB-4 (Homo sapiens) (Q15303 whole entry): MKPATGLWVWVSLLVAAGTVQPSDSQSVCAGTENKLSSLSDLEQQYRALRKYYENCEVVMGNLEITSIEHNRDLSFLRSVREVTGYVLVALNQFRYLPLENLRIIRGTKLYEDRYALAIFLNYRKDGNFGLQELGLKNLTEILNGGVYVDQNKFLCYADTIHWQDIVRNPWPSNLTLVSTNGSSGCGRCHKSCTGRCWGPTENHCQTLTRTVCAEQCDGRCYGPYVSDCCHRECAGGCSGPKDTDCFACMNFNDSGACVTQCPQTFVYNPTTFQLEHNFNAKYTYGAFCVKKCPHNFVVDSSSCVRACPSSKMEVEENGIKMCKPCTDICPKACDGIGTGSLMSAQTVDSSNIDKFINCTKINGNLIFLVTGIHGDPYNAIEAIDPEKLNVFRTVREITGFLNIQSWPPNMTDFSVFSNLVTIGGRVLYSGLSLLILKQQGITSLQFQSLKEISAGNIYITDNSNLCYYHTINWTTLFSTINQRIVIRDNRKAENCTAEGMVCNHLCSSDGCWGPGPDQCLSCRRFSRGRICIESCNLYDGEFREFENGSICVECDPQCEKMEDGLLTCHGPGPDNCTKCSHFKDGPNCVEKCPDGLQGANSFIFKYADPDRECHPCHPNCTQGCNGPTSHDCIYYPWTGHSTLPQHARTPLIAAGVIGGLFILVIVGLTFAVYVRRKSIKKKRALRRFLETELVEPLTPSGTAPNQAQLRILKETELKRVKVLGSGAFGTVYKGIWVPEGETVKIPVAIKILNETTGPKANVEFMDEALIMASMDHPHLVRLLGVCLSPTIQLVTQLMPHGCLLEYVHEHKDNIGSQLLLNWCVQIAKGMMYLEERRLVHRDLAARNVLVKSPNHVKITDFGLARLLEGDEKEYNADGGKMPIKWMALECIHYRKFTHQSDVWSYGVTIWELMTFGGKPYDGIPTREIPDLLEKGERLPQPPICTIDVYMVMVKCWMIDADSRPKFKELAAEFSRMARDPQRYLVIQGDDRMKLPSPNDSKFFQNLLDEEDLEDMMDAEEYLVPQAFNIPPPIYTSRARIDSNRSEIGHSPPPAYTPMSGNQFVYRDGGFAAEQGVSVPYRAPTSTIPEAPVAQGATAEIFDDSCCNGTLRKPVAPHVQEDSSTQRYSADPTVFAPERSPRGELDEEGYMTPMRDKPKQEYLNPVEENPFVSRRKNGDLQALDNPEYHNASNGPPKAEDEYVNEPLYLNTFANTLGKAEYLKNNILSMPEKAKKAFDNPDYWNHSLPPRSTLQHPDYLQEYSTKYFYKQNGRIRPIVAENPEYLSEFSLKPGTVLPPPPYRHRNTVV

[9] = biological target: Receptor tyrosine-protein kinase erbB-4 (Homo sapiens) (UniProt Q15303); conditions: at 10 µM
[10] = biological target: Focal adhesion kinase 1 (Homo sapiens) (UniProt Q05397); conditions: at 1 µM
Chain of Focal adhesion kinase 1 (Homo sapiens) (Q05397 2-1052 limits assumed): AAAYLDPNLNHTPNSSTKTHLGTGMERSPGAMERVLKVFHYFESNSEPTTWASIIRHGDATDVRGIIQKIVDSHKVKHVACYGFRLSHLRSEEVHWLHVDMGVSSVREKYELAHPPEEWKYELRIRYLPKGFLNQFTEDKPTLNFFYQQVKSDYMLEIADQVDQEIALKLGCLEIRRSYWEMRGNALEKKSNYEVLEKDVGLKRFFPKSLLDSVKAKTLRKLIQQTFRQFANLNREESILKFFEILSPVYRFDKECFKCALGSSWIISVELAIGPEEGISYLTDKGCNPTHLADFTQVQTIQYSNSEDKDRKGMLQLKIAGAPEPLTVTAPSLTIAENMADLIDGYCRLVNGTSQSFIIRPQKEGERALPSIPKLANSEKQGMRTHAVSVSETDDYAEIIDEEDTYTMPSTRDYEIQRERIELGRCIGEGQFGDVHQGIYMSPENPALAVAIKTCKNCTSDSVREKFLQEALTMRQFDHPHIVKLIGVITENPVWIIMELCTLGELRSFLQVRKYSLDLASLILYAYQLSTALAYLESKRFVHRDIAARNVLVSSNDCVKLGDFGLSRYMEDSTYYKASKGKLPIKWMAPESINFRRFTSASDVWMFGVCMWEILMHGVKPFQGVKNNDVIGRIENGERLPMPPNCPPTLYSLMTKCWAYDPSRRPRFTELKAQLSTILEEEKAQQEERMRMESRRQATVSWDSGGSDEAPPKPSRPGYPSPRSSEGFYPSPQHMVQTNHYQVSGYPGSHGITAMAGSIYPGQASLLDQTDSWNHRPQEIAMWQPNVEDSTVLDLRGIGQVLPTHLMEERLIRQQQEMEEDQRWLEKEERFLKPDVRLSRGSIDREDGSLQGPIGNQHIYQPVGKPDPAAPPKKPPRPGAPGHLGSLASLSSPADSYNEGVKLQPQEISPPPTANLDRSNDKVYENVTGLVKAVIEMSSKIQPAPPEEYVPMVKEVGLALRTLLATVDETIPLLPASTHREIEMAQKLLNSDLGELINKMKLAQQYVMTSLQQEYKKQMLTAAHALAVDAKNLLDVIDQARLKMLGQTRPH

Structure (SMILES): Cn1cc(/C=C2\C(=O)Nc3ccc(S(N)(=O)=O)cc32)c2ccccc21
- residual activity [1]: 21%
- residual activity [2]: 73%
- residual activity [3]: 49%
- residual activity [4]: 100% (inactive)
- residual activity [5]: 117%
- residual activity [6]: 57%
- residual activity [7]: 11%
- residual activity [8]: 94%
- residual activity [9]: 85%
- residual activity [10]: 103%
